# Test results as given in PubChem BioAssay (NCI).
# This is part of a sample that, as a whole, favours compounds with a hit. Of some 83,000 tested, about 20% had one in any assay.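 Assay: single dose, 48 h. Readout: percent growth (0 = no net growth; negative = cell death). Active: <10.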 A number with no mark means an inactive call. The source made the active and inactive calls.
# System: HL-60(TB) leukemia
# Assay: NCI-60 one-dose screen, 48 h (100 = growth as untreated, 0 = no growth, -100 = all killed)
# Conditions: 10 µM unless noted
row,Structure (SMILES),growth
1,COc1cc(C(=O)N2CCN(c3ccccc3OC)CC2)c(NC(=O)c2cnccn2)cc1OCc1ccccc1,47.5%
2,N=c1c2c(-c3ccccc3)c(-c3ccccc3)n(Cc3ccccc3)c2ncn1CCCO,39%
3,C[C@H]1[C@H]2[C@H]3CC[C@@H]4[C@@]5(C)C/C(=C/c6ccco6)C(=O)C(C)(C)[C@@H]5CC[C@@]4(C)[C@]3(C)CC[C@]23CO[C@]1(C)[C@@H](C(=O)/C=C\c1ccco1)C3,95.8%
4,CCN1C(=O)N(CC)C2C1NC(=O)N2/N=C/C=C/c1ccccc1 (stereo not given),0.782% (active)
5,CCc1c(C)c2cc3c(c(C)c2oc1=O)OCC(=O)N3,75.9%
6,Oc1ccccc1/C=N\NC(=S)Nc1ccc(F)cc1,-10.3% (active)
7,Cc1cc2c(cc1[N+](=O)[O-])NC(CNC(C)C)CC2 (stereo not given),90.9%
8,OC(c1cccc(OCc2ccccc2)c1)c1nnc(-c2ccccc2)o1 (stereo not given),96.3%
9,CCN1CCN(c2nc(NNC(=O)c3ccccc3)nc(N3CCN(C(c4ccccc4)c4ccccc4)CC3)n2)CC1,23.3%
10,Cc1nnc(NC/C=C/c2ccccc2)s1,98%
11,C=C(C)[C@@H]1CC[C@]2(C(=O)N3CCNCC3)CC[C@]3(C)[C@H](CC[C@@H]4[C@@]5(C)C/C(=C/c6ccncc6)C(=O)C(C)(C)[C@@H]5CC[C@]43C)[C@@H]12,99.7%
12,CC(Br)c1nc2ccccc2cc1C(N)=O (stereo not given),104%
13,C=C1C(=O)O[C@H]2[C@H]1CC/C(CNC(=O)CCc1ccc(OC)cc1)=C\CC[C@@]1(C)O[C@@H]21,3.96% (active)
14,Cc1cc(O)ccc1C1=NN(c2ccc(S(C)(=O)=O)cc2)C(=O)CC1,52.6%
15,Nc1ccc(/C=N/Nc2ccnc3c(N)cccc23)c2cccnc12,-60.4% (active)
16,O=C(Cc1c(F)cccc1Cl)Nc1ccc(S(=O)(=O)Nc2ncccn2)cc1,120%
17,COc1cc2c(cc1-c1c(C)noc1C)ncc1nc(CN3CCOCC3)n([C@H](C)COC(F)F)c12,21.7%
18,COC(=O)C1(CC(C)=O)NC(=S)NC(=O)C1C#N (stereo not given),102%
19,COc1cc(Nc2ccnc(NCCNc3ccnc4cc(Cl)ccc34)n2)cc(OC)c1,11.9%
20,COc1cc2c(c(OC)c1OC)CCC(c1cccc(C(=O)Nc3ccc([N+](=O)[O-])cc3)c1)O2 (stereo not given),38.8%

row,Structure (SMILES),growth
1,N#Cc1ccc(-n2nnc3ccccc32)cc1C#N,108%
2,S=c1[nH]ccn1-c1ccccc1Cl,90%
3,CCOC(=O)c1cnc2ccc(Cl)cc2c1NCCCN(C)C,-18.6% (active)
4,CC1OC(n2c3ccccc3c3c4c(c5c6ccccc6[nH]c5c32)C(=O)N(CCN2CCOCC2)C4=O)CC(O)C1O (stereo not given),24.3%
5,O=[N+]([O-])c1cc(Cl)cc(Cl)c1O,99.5%
6,C=C(CN1CC=CCC1)[C@@H]1CC[C@]2(COC(C)=O)CC[C@]3(C)[C@H](CC[C@@H]4[C@@]5(C)CC[C@H](O)C(C)(C)[C@@H]5CC[C@]43C)[C@@H]12,102%
7,COc1ccc(/C=C/c2c(C(=O)/C=C/c3cccs3)c(C)nc3ccccc23)cc1,69.6%
8,CC1=C(C)C(=O)C(Nc2cccc(C(=O)OC(C)(C)C)c2)=C(Br)C1=O,54.9%
9,Cc1c(NC(=O)c2sc3nc4c(cc3c2N)CN(Cc2ccccc2)CC4)cccc1C(F)(F)F,3.22% (active)
10,CC[C@@]1(OC(=O)CN(C)C)C(=O)OCc2c1cc1n(c2=O)Cc2cc3c(N)cccc3nc2-1,-2.25% (active)
11,CCc1cc2n(n1)-c1ncc(C(=O)OC)cc1Oc1ccccc1-2,105%
12,CC(C)c1ccc(Cn2ccc3c4c(N)nc(NC5CC5)nc4ccc32)cc1,-68.8% (active)
13,C#CCNC(=O)[C@]1(C)CCC[C@@]2(C)[C@H]1CC=C1C=C(C(C)C)CC[C@@H]12,131%
14,Cc1nc2sc(C(=O)Nc3cccc(Cl)c3C)c(N)c2cc1C(O)c1ccccc1 (stereo not given),-42.3% (active)
15,N[C@H]1CCC[C@@H]1NCCCCN1C(=O)c2cccc3cc([N+](=O)[O-])cc(c23)C1=O,29.4%
16,C#C[C@]1(O)CC[C@H]2[C@@H]3CC=C4c5sc(-c6ccccc6)nc5CC[C@]4(C)[C@H]3CC[C@@]21C,74.2%
17,O=C(NCCOCCOCCOCCNC(=O)c1cc2c(o1)C(=O)c1ccccc1C2=O)NC12CC3CC(CC(C3)C1)C2,1.17% (active)
18,CCCCOc1ccc(NC(=O)n2nc(NC(C)=O)c3cc(NC(C)=O)ccc32)cc1,72.9%
19,CC(=O)Nc1ccc(Cl)cc1Cl,109%
20,CSc1nc(=O)n(Cc2ccc(Cl)cc2)c(=O)[nH]1,105%
